Experimental findings from the supplement of paper PMC10849652 are described below.

About 8,800 targets were measured; listed, in parts, are those with a hit and a random draw of the rest. About 0.5% of all pairs of compound and target were hits. Unmarked numbers belong to inactive results.

Holding throughout (assay): log2 fold change, soluble protein after heating vs DMSO (PISA); higher = thermal stabilisation; K562 lysate, 10 uM; active = over 0.2 and 3.5 SD of the protein, either way, in both replicates (recomputed)
Compound in test [1]: O=C1NC(=O)C(c2cnc3ccccn23)=C1c1cn2c3c(cc(F)cc13)CN(C(=O)N1CCCCC1)CC2
The gist of the method: (§1)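 The values are log-two fold changes in thermal stability compared with solvent controls and come from duplicates. They were obtained by TMTpro 16plex LC-MS/MS, with channel sums equalised, on the supernatant after 21,000xg for 90 min. That supernatant came from crude K562 extract at 1 mg/mL protein treated with 10 μM compound for 30 min, heated for 3 min across 48°C-58°C, pooled and brought to 0.5% NP-40 at 4°C.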

Compound in test [2]: NCC(=O)Nc1ccc(-n2nc(C(F)(F)F)cc2-c2ccc3c(ccc4ccccc43)c2)cc1
In a few lines: as §1

Compound in another test: O=C(CCCCCCC(=O)Nc1ccccc1)NO [vorinostat]
In a few lines:
as §1

Compound in another test: O=C(O)c1ccc2c(c1)nc(Nc1cccc(Cl)c1)c1ccncc12 [silmitasertib]
In a few lines:
as §1

Compound in another test: c1cn2cc(-c3ccc4cn[nH]c4c3)nc(Nc3ccc(N4CCOCC4)cc3)c2n1 [entospletinib]
In a few lines:
as §1

UniProt Q8WZA2, sequence (Q8WZA2 whole entry, looked up): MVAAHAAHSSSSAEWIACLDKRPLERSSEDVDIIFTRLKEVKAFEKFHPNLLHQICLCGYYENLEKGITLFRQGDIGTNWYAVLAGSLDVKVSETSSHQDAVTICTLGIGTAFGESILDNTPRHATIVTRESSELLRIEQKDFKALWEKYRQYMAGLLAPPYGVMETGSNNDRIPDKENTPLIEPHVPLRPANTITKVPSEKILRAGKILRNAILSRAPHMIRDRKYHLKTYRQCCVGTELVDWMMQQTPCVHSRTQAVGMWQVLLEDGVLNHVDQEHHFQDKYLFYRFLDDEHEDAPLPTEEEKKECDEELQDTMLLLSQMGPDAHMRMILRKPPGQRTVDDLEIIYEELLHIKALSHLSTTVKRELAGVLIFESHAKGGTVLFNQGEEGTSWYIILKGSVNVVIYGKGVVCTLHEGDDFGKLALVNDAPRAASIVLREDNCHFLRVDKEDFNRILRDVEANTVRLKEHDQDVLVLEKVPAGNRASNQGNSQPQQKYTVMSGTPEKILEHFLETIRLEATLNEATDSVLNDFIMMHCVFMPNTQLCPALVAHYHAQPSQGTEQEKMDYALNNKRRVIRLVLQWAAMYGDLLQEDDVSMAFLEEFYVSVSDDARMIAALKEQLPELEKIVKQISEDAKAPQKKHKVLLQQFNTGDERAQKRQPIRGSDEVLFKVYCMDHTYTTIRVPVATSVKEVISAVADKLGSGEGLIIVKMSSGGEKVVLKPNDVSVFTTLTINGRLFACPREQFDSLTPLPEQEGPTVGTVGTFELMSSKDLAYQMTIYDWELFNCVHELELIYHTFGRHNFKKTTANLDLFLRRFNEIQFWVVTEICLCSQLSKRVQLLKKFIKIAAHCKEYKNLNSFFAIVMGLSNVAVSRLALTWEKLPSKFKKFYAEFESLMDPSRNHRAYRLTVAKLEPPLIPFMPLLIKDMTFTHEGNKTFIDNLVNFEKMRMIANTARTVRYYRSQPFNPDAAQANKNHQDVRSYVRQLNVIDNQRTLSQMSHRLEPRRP
UniProt P31949, sequence (P31949 whole entry, looked up): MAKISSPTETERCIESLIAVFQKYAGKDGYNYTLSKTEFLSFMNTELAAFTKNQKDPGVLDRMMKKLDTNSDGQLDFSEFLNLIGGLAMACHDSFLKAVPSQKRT
UniProt Q86VV8, sequence (Q86VV8 whole entry, looked up): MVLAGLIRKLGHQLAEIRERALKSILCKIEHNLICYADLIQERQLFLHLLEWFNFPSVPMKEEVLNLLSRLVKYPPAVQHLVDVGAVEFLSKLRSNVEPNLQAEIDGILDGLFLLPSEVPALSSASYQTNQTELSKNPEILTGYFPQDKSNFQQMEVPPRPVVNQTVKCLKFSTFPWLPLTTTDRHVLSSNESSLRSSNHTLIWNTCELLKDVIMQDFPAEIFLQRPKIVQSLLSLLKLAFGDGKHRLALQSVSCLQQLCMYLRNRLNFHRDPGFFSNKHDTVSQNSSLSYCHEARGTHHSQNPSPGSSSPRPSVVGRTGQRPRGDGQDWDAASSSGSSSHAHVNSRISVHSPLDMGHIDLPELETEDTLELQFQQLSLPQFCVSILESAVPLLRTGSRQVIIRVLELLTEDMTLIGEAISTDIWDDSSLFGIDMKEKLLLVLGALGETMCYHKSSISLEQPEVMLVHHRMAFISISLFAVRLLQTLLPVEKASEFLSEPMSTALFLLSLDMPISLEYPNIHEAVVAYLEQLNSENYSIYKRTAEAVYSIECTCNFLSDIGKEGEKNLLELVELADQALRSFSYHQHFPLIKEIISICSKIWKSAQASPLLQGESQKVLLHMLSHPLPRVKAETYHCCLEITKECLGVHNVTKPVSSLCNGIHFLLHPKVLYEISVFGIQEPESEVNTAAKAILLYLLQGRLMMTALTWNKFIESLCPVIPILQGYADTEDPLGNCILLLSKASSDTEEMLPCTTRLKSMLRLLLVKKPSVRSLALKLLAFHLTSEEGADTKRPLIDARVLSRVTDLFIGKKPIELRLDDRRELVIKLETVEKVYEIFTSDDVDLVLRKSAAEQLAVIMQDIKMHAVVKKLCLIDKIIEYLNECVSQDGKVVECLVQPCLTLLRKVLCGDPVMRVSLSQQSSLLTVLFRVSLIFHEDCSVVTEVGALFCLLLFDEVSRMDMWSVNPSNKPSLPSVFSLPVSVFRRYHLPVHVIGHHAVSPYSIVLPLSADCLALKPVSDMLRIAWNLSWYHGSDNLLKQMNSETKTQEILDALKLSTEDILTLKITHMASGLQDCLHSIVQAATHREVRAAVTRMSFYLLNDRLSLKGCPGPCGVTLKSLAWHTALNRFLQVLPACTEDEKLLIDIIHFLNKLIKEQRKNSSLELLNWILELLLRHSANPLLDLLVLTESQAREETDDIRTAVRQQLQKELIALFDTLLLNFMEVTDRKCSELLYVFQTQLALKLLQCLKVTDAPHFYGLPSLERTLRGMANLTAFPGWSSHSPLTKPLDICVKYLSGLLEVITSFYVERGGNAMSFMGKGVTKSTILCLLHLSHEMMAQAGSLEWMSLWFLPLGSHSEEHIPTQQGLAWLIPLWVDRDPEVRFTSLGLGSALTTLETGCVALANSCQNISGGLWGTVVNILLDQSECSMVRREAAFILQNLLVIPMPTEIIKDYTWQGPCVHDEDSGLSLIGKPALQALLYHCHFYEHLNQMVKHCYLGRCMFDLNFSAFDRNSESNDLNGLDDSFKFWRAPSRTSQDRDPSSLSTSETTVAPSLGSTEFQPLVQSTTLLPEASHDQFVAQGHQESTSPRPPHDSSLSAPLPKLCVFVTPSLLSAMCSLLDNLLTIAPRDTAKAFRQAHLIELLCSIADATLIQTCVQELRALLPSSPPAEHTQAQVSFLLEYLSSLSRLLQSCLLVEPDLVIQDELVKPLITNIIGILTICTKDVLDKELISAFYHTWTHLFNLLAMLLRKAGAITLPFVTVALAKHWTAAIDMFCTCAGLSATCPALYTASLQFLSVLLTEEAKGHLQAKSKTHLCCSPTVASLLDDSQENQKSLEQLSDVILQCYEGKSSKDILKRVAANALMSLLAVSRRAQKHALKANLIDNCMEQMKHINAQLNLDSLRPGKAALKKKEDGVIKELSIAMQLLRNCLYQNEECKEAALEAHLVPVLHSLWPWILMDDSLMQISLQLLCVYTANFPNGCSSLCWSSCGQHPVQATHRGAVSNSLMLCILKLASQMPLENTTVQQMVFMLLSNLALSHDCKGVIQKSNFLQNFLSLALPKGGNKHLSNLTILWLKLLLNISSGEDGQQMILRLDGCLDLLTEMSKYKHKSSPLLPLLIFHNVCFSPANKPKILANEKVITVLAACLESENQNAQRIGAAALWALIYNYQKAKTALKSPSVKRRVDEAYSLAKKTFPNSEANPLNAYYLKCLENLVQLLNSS
UniProt Q9Y225, sequence (Q9Y225 whole entry, looked up): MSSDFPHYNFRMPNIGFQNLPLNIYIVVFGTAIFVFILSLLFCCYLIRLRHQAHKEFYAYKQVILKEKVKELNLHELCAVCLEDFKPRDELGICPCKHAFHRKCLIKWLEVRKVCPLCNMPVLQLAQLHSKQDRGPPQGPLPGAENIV
UniProt Q96JX3, sequence (Q96JX3 whole entry, looked up): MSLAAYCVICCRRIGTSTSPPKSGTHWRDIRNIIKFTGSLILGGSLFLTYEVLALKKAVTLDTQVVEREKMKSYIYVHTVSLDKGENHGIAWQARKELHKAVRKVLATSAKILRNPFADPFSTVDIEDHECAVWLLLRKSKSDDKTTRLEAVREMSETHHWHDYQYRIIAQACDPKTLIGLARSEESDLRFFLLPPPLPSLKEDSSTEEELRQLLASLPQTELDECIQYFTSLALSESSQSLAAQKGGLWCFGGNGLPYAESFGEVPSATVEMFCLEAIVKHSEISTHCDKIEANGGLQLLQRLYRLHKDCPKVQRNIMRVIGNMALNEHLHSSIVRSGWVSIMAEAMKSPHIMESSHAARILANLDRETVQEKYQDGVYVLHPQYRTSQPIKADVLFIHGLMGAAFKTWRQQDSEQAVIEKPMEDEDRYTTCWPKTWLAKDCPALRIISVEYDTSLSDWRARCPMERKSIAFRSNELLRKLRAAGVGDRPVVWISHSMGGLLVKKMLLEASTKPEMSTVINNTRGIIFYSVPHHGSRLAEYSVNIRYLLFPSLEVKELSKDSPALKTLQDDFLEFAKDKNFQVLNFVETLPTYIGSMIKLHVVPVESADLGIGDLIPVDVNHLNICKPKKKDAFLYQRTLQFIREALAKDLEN
UniProt P19793, sequence (P19793 whole entry, looked up): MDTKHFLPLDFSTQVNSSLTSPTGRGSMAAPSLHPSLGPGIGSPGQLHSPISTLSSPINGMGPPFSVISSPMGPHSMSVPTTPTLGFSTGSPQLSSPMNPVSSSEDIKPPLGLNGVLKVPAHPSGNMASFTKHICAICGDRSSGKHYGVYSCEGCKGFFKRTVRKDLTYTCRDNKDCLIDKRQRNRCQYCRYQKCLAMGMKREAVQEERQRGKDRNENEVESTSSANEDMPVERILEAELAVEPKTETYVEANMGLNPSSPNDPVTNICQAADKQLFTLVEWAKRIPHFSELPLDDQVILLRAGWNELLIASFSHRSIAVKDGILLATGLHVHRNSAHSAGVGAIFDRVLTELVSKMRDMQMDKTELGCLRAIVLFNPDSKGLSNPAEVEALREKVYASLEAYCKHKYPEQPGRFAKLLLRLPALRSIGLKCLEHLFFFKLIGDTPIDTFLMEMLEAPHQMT
UniProt O75446, sequence (O75446 whole entry, looked up): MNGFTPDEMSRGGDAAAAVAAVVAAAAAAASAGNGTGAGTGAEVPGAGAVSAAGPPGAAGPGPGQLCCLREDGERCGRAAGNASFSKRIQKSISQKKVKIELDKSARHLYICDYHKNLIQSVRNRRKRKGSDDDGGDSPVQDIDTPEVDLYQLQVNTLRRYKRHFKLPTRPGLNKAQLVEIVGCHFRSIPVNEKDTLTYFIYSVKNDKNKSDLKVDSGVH

With RBM4 isoform 3 (UniProt Q9BWF3), in test [1], the log2 fold change was -0.099.
Take RTTN (UniProt Q86VV8): the log2 fold change was -0.14 in test [2], -0.607 (active) with vorinostat, 0.138 in the test with silmitasertib and 0.053 in the test with entospletinib.
For RALGAPB isoform 3 (UniProt Q86X10), in the test with entospletinib, the log2 fold change was -0.045.
With SERAC1 (UniProt Q96JX3), the log2 fold change was 0.236 with vorinostat, 0.155 in the test with silmitasertib and -0.001 in the test with entospletinib.
As for RAP1GAP isoform 4 (UniProt P47736), the log2 fold change was -0.058 in test [2]; -0.419 (active) with vorinostat; -0.035 with silmitasertib; 0.022 in test [1]; -0.012 in the test with entospletinib.
ROBO2 isoform 3 (UniProt Q9HCK4): the log2 fold change with vorinostat was 0.136; in the test with silmitasertib, -0.019; in test [1], -0.042.
As to REL isoform 2 (UniProt Q04864), the log2 fold change in test [2] is -0.052; in the test with vorinostat it was -0.351 (active); with silmitasertib it was 0.07; in test [1], -0.004; with entospletinib, 0.019.
With RHBDD1 (UniProt Q8TEB9), the values for the log2 fold change (in test [2]; with entospletinib) were -0.162 and 0.036, respectively.
As for RAD17 (UniProt O75943), the log2 fold change in test [2] was -0.044; in test [1], -0.052; with entospletinib it was -0.039.
Consider RAB3IL1 (UniProt E9PK89), for which the log2 fold change in test [2] was 0.016; with vorinostat, -0.614 (active); with silmitasertib, 0.011; in test [1] it was 0.079; with entospletinib it was -0.158.
Regarding RNF24 isoform 2 (UniProt Q9Y225), the log2 fold change with vorinostat is 0.918 (active); with silmitasertib, -0.117; in test [1], 0.016.
In the case of RAPGEF4 (UniProt Q8WZA2), the log2 fold change is 0.219 in test [2]; 0.143 with vorinostat; -0.09 with silmitasertib; 0.353 in test [1]; 0.014 with entospletinib.
For S100A11 (UniProt P31949), the log2 fold change in test [2] was -0.085; in the test with vorinostat, 0.106; with silmitasertib, -0.057; in test [1], 0.046; with entospletinib it was -0.045.
RXRA (UniProt P19793): the log2 fold change in the test with vorinostat was -0.154; with silmitasertib it was 0.07; in test [1] it was -0.08.
Consider SAP30 (UniProt O75446), for which the log2 fold change in test [2] was 0.001; in test [1], -0.024; with entospletinib it was -0.022.
